In PubChem BioAssay:
Calls of active or inactive are those of the source.

Legend:
[1] = binders of probe aFSTL3 on microarray, primary screen, stem cell growth factor project, biochemical, small-molecule microarray, fluorescence 635/667 (AID 1064); conditions: higher = more signal;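 further: measures binding of the biotinylated anti-FSTL3 antibody to printed compounds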
[2] = binders from COS7 lysate, DM2A8 probe, primary screen, torsin A project, cell lysate, small-molecule microarray, fluorescence 635/667 (AID 1065); conditions: higher = more signal, COS7 lysate expressing mutant human TOR1A
[3] = binders of probe aFGF2 on microarray, primary screen, stem cell growth factor project, biochemical, small-molecule microarray, fluorescence 635/667 (AID 1067); conditions: higher = more signal;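 further: measures binding of biotinylated aFGF2 protein to printed compounds on slides; z-score merges feature fluorescence and signal-to-noise across triplicate slides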
[4] = binders of probe aFGF10 on microarray, primary screen, stem cell growth factor project, biochemical, small-molecule microarray, fluorescence 635/667 (AID 1071); conditions: higher = more signal;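 further: score merges 667 nm spot intensity and signal to noise from triplicate slides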
[5] = target: Neurogenic locus notch homolog protein 2 (Homo sapiens) (UniProt Q04721); experiment: Notch2 binders on small-molecule microarrays, primary screen, biochemical, small-molecule microarray, 635 nm fluorescence, stem cell growth factors (AID 1073); conditions: Notch2 binding, higher = more signal
[6] = target: Pro-neuregulin-1, membrane-bound isoform (Homo sapiens) (UniProt Q02297); experiment: NRG1 binders on small-molecule microarrays, primary screen, psychiatric disease protein project, biochemical, small-molecule microarray, fluorescence 635/667 (AID 1075); conditions: NRG1 binding, 635 nm fluorescence, higher = more signal;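 further: score combines 667 nm spot fluorescence with signal to noise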
[7] = tested on: Neuregulin-1 EGF-like domain; experiment: binders of neuregulin-1 EGF-like domain, primary screen, biochemical, small-molecule microarray, 635 nm fluorescence (AID 1081); conditions: small-molecule microarray binding, higher = more signal;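 further: binding of the protein to compounds printed on small-molecule microarray slides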
[8] = FRG1 promoter luciferase signal modulators, primary screen, FRG1 inhibition for FSHD, cell-based, C2C12 myotubes, firefly/Renilla luciferase, luminescence (AID 1084); conditions: higher = more signal, called active from +8 up or from −8 down
[9] = binders of probe aFST on microarray, primary screen, stem cell growth factor project, biochemical, small-molecule microarray, fluorescence 635/667 (AID 1086); conditions: higher = more signal;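 further: score merges 667 nm fluorescence with signal-to-noise of each printed compound spot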
[10] = binders of probe aHhip on microarray, primary screen, stem cell growth factor project, biochemical, small-molecule microarray, fluorescence 635/667 (AID 1087); conditions: higher = more signal;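 further: score merges spot fluorescence at 667nm with spot signal to noise ratio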
[11] = tested on: PRMT1 (protein arginine N-methyltransferase 1); experiment: PRMT1 binders on small-molecule microarrays, primary screen, biochemical, small-molecule microarray, 635 nm fluorescence (AID 1088); conditions: small-molecule microarray binding, higher = more signal;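 further: binding of Prmt1 protein to compounds spotted on small-molecule microarray slides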
[12] = yeast growth modulation, basal conditions, primary screen, YJM789 clinical isolate, OD600, 24 h (AID 1089);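 further: growth of clinical yeast isolate S. cerevisiae YJM 789 seeded 1000 cells per well; test concentration not given here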; conditions: S. cerevisiae YJM789 growth, higher = more signal, called active from +8 up or from −8 down
[13] = fission yeast growth modulation, primary screen, strain 972, OD600, 24 h, no modulator (AID 1090);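 further: basal condition with compound alone and no growth modifier present; test concentration not given here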; conditions: S. pombe 972 growth, higher = more signal, called active from +8 up or from −8 down
[14] = S. cerevisiae growth modulation with rapamycin, primary screen, strain BY4716, OD600, 96 h (AID 1091); conditions: higher = more signal, called active from +8 up or from −8 down; further: test concentration not given here
[15] = target: Torsin-1A-interacting protein 2 (Homo sapiens) (UniProt Q8NFQ8); experiment: LULL1 binders on small-molecule microarray, primary screen, cell lysate, human LULL1 lysate, 635/667 nm fluorescence (AID 1092); conditions: hLULL1 lysate binding, 635 nm fluorescence, higher = more signal;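 further: probe is lysate of COS7 cells overexpressing human LULL1; score merges per-feature 667 nm fluorescence with signal-to-noise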
[16] = E. coli growth modulation, two-sided OD650, primary screen, E. coli filamentation project, strain DRC41, 24 h (AID 1093); conditions: OD650, 24 h, higher = more signal, called active from +8 up or from −8 down;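 further: MC1000 strain lacking acrAB efflux and sulA so SOS filamentation is blocked; test concentration not given here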
[17] = small-molecule microarray binders of probe aLefty2, primary screen, biochemical, biotinylated probe, 635/667 nm fluorescence (AID 1094); conditions: higher = more signal;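 further: score merges spot fluorescence near 667 nm with spot signal-to-noise ratio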
[18] = tested on: Noggin (protein binding on small-molecule microarray); experiment: Noggin binders on small-molecule microarray, primary screen, biochemical, 635/667 nm fluorescence (AID 1095); conditions: 635 nm fluorescence, higher = more signal;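 further: score merges 667 nm feature fluorescence with signal to noise over triplicate slides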
[19] = target: Neurogenic locus notch homolog protein 3 (Homo sapiens) (UniProt Q9UM47); experiment: NOTCH3 binders on small-molecule microarray, primary screen, biochemical, 635/667 nm fluorescence (AID 1096); conditions: NOTCH3 binding, 635 nm fluorescence, higher = more signal
[20] = small-molecule microarray binders of probe aEGFR, primary screen, biochemical, biotinylated probe, 635/667 nm fluorescence (AID 1097); conditions: higher = more signal;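 further: probe is a biotinylated anti-EGFR antibody binding compounds printed on slides; score combines fluorescence near 667 nm and signal to noise of each spot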

Chain of Neurogenic locus notch homolog protein 3 (Homo sapiens) (Q9UM47 whole entry, looked up): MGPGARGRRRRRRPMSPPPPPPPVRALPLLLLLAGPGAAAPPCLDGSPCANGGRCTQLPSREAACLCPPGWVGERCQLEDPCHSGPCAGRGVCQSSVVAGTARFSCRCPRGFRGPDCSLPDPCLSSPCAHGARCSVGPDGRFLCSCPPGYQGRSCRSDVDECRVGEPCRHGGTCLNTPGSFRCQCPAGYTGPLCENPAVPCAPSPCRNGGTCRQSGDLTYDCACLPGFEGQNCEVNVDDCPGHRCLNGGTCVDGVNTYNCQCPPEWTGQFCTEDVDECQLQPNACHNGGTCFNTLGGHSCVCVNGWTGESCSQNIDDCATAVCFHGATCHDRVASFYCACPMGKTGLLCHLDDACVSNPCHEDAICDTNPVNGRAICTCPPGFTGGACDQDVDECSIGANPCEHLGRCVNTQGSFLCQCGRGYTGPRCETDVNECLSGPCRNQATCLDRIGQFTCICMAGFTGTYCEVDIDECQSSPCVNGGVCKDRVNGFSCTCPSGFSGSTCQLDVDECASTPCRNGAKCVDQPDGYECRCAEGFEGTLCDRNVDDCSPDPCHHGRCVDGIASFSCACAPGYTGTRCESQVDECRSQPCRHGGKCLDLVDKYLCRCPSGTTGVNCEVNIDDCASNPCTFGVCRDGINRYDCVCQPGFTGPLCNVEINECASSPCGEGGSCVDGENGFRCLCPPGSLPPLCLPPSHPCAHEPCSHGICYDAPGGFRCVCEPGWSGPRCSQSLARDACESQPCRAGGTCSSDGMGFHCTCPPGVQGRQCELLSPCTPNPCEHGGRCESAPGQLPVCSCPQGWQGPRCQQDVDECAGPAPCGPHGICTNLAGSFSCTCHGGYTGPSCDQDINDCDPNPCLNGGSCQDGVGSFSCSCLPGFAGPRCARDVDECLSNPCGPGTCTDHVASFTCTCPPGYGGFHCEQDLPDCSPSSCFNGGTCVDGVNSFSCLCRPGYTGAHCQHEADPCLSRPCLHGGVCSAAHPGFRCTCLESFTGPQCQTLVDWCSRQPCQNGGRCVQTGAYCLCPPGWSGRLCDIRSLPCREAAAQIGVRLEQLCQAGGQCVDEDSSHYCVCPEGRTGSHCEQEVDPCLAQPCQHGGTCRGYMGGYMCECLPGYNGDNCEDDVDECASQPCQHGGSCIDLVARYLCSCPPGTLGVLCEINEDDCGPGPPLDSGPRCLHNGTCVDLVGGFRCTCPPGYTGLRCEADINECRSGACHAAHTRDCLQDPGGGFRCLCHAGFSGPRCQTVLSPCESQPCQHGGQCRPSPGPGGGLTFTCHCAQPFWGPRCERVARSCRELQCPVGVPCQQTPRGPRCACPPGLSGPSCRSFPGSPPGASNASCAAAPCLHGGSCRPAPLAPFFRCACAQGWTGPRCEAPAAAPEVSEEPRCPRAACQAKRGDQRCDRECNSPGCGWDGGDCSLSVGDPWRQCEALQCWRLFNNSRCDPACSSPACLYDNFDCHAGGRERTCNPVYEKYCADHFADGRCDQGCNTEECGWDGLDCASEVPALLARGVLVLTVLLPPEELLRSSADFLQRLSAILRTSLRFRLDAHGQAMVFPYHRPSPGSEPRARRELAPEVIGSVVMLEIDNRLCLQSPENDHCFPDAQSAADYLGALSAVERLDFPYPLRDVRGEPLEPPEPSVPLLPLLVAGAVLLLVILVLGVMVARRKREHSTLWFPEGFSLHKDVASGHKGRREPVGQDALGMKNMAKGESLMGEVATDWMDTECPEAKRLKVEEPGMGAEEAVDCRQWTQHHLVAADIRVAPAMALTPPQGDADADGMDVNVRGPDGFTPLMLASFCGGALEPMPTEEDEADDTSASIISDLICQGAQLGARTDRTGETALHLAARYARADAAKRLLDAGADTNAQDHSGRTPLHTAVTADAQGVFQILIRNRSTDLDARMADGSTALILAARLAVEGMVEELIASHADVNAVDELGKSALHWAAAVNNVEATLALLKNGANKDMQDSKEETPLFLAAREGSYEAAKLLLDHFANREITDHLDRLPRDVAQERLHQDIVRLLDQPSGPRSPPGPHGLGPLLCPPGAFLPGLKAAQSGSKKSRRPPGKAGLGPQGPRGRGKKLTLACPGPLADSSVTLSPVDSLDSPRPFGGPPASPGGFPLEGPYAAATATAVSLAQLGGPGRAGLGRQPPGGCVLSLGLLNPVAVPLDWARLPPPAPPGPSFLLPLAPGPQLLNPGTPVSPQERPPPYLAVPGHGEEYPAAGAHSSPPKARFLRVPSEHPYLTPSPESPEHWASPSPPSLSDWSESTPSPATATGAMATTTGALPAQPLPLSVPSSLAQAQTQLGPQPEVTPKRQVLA
Chain of Pro-neuregulin-1, membrane-bound isoform (Homo sapiens) (Q02297 whole entry, looked up, the tested form may be a part, canonical isoform): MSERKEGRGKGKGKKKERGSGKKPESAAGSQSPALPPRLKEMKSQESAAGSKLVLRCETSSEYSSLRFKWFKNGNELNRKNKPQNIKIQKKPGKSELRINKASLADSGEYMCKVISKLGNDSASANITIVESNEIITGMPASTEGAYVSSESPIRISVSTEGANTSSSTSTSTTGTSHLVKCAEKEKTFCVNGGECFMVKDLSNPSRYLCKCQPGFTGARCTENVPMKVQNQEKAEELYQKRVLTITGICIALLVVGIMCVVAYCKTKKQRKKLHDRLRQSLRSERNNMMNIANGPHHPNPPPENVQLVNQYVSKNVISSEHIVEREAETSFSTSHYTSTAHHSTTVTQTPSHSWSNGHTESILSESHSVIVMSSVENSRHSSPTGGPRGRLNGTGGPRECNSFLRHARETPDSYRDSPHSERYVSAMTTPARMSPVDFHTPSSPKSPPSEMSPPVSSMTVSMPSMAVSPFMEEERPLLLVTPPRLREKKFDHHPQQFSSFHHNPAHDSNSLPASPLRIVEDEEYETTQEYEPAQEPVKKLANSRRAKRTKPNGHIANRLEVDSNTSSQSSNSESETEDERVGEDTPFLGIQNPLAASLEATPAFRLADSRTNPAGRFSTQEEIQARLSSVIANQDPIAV
Chain of Torsin-1A-interacting protein 2 (Homo sapiens) (Q8NFQ8 whole entry, looked up): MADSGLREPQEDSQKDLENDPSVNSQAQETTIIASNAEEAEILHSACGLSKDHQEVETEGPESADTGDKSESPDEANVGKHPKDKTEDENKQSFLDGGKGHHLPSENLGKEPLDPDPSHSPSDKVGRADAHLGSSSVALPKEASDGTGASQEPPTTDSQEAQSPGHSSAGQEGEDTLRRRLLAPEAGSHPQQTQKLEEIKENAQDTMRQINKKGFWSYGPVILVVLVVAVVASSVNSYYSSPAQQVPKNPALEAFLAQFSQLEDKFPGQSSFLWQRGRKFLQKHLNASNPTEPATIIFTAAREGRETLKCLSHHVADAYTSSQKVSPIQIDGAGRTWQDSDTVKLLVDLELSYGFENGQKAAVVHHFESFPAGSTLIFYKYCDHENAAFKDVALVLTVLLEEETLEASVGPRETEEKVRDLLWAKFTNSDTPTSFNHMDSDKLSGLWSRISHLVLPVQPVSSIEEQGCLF

SMILES | composite z-score [1] | composite z-score [2] | composite z-score [3] | composite z-score [4] | composite z-score [5] | composite z-score [6] | composite z-score [7] | z-score [8] | composite z-score [9] | composite z-score [10] | composite z-score [11] | z-score [12] | z-score [13] | z-score [14] | composite z-score [15] | z-score [16] | composite z-score [17] | composite z-score [18] | composite z-score [19] | composite z-score [20]
CCOC(=O)CCN1C(=O)[C@H]2[C@H]3[C@H](O)[C@H](O)CC(=NOCc4ccccc4)[C@H]3CC[C@H]2C1=O | 1.08 | -0.164 | -0.121 | 0.11 | 0.206 | -0.188 | -0.368 | -0.0531 (inactive) | 0.494 | -0.236 | -0.112 | 0.819 (inactive) | 1.04 (inactive) | 0.492 (inactive) | 0.374 | 1.08 (inactive) | 0.58 | -0.316 | -0.665 | 0.276
COc1cccc([C@H]2Oc3ccc(OC)cc3C(=NO[C@H](C)c3cn([C@H](CO)Cc4ccccc4)nn3)[C@@H]2O)c1 | -0.129 | -0.0315 | -0.112 | -0.0993 | -0.468 | -0.72 | -0.504 | 0.787 (inactive) | 0.107 | -0.134 | 0.203 | -1.77 (inactive) | 0.226 (inactive) | -1.21 (inactive) | 0.202 | 0.928 (inactive) | -0.126 | 0.259 | -0.657 | -0.188
CCOC(=O)[C@H](CC(C)C)NC(=O)CCC1CC(OC(=O)NCc2cccc3ccccc23)CC2(CCCC(COC(=O)NCc3ccncc3)O2)O1 (stereo not given in full) | -0.678 | 0.298 | -0.151 | 0.633 | 1.12 | 0.547 | 0.783 | -0.689 (inactive) | 0.407 | -0.236 | 1.56 | 0.649 (inactive) | 0.462 (inactive) | 0.678 (inactive) | 1.58 | 0.409 (inactive) | -0.166 | 0.433 | 0.789 | 0.157
CC(C)=CCCC(C)=CCON=C1C[C@@H](O)[C@@H](O)[C@@H]2[C@@H]3C(=O)N(Cc4ccccc4)C(=O)[C@@H]3CC[C@H]12 | -0.402 | -0.0325 | -0.0263 | 0.734 | 0.686 | 0.774 | 1.06 | 0.134 (inactive) | 0.342 | -0.305 | 1.06 | -0.574 (inactive) | -1.58 (inactive) | -1.29 (inactive) | 1.94 | -0.128 (inactive) | -0.236 | 0.608 | 0.811 | -0.034
CO[C@H]1COC(=O)CC=C[C@@H](C)[C@H](OC)COC(=O)CCC[C@@H]1C | -0.344 | 1.58 | -0.187 | 0.238 | -0.438 | -0.35 | -0.137 | 0.444 (inactive) | -0.126 | 0.176 | 0.76 | -1.47 (inactive) | -0.441 (inactive) | -1.37 (inactive) | -0.552 | -0.351 (inactive) | -0.17 | 0.978 | 0.288 | -0.163
C[C@@H]1CC[C@H]2C(=O)O[C@@H](Cc3ccccc3)CN2[C@H]1c1ccc(Br)cc1 | -0.395 | 0.207 | -0.185 | -0.112 | 0.526 | 0.649 | 0.408 | -0.205 (inactive) | 0.384 | -0.201 | 1.14 | 0.004 (inactive) | -2.36 (inactive) | -0.882 (inactive) | 1.16 | -0.529 (inactive) | -0.0258 | 0.31 | 0.22 | -0.0485
COC(=O)CC=C[C@@H](C)[C@@H](C=NO[C@@H](C)c1cn([C@H](CO)Cc2ccccc2)nn1)OC | -0.446 | 1.68 | -0.119 | -0.0052 | 0.0576 | -0.0718 | -0.265 | -0.839 (inactive) | 0.0066 | -0.34 | 1.05 | -2.66 (inactive) | -2.01 (inactive) | -0.773 (inactive) | 0.579 | -0.673 (inactive) | -0.173 | 0.719 | 0.627 | -0.114
COc1ccc(COC(=O)NN=C2C[C@@H](O)[C@@H](O)[C@@H]3[C@@H]4C(=O)N(c5ccc(F)cc5F)C(=O)[C@@H]4CC[C@H]23)cc1 | 1.64 | -0.398 | -0.128 | -0.088 | -0.412 | 0.461 | 0.179 | 0.398 (inactive) | 1.28 | -0.0645 | 0.0093 | 0.201 (inactive) | -4.12 (inactive) | -0.971 (inactive) | 0.142 | 0.0412 (inactive) | 0.469 | -0.186 | -0.425 | -0.171
COC(=O)[C@H](C)NC(=O)CCC1CC(OC(=O)NCCc2ccc(F)cc2)CC2(CCCC(COC(=O)NCc3cccc(C(F)(F)F)c3)O2)O1 (stereo not given in full) | -0.632 | 0.041 | -0.0265 | 0.624 | 1.36 | 0.0829 | 0.729 | 0.286 (inactive) | 0.829 | -0.0645 | 0.292 | -0.207 (inactive) | 1.18 (inactive) | 0.52 (inactive) | 1.79 | 0.723 (inactive) | -0.0668 | 1.01 | 0.581 | -0.0647
CCOC(=O)[C@H](CC(C)C)NC(=O)CCC1CC(OC(=O)NCCc2ccc(F)cc2)CC2(CCCC(COC(=O)NCC3CCCCC3)O2)O1 (stereo not given in full) | -0.595 | 0.101 | -0.0652 | 0.817 | 0.482 | 0.301 | 1.1 | 0.605 (inactive) | -0.0627 | -0.19 | 0.49 | -0.808 (inactive) | 0.541 (inactive) | 1.23 (inactive) | 1.12 | -0.61 (inactive) | -0.231 | 0.266 | 0.291 | 0.0069
